# Screens: PubChem, Sanford-Burnham Center for Chemical Genomics
# Only some compounds are listed: those with a hit (about 1.4% of all), similar ones and a draw of the others.
# FAS TE block = blocks the thioesterase domain of human fatty acid synthase. P49327. recombinant FAS-TE, OMFH fluorogenic substrate, fluorescence endpoint. inhibition, % at 15 µM. actives 0.67% (n = 360,000). AID 602261;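 active = compounds whose normalised, plate-corrected inhibition of enzyme fluorescence in the single-dose primary screen is 50% or more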
# GC-B act = GC-B (human) receptor activation. P20594. HEK293-GC-B cells, CNP EC30, cGMP TR-FRET; 0% at EC30 CNP, 100% saturating CNP. activation, % at 10 µM. actives 0.11% (n = 370,000). AID 1920062;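 active = activation at 10 µM reaching about 35% in either raw or pattern-adjusted values, limit read from the data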
# GC-A act = GC-A (human) enzyme activation | P16066 | HEK293 GC-A cells, cGMP TR-FRET, EC30 ANP; 0% at EC30 ANP, 100% saturating ANP | activation, % at 10 µM | actives 0.14% (n = 370,000); in the data active = activation above about 40%
# APOBEC3A inh = human APOBEC3A DNA deaminase inhibition. P31941. recombinant A3A, FAM/TAMRA ssDNA deamination fluorescence. inhibition, % at 20 µM. actives 0.41% (n = 330,000);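 active = at least 40% inhibition at 20 µM here, with at most 30% in a related deaminase screen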
# APOBEC3G inh = APOBEC3G (human) deaminase inhibition. Q9HC16. recombinant A3G, ssDNA deamination FAM/TAMRA fluorescence. inhibition, % at 20 µM. actives 0.28% (n = 330,000);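 active = inhibition of at least 40% at 20 µM, with no more than 30% in the related APOBEC3A deaminase screen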
# APOBEC3A confirm = confirmation of human APOBEC3A DNA deaminase inhibitors. AID 493151. actives 63% (n = 1,400). shares compounds with APOBEC3A inh. inhibition, % at 20 µM. recombinant A3A, ssDNA deaminase UDG fluorescence assay;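 active = inhibition reaching a set limit, 80% of the first screen's cutoff, at 20 µM in any replicate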
# UDG ctr A3A = counter-screen for APOBEC3A inhibitors: UDG; shares compounds with APOBEC3A inh; UDG counterscreen, FAM/TAMRA uracil oligo fluorescence; inhibition, % at 20 µM; 1,000 tested, under 10 active; call rule not given here
# Hits are given with their value; 0 = inactive; - = no result shown.
SMILES,FAS TE block,GC-B act,GC-A act,APOBEC3A inh,APOBEC3G inh,APOBEC3A confirm,UDG ctr A3A
Cc1ccc(Cc2c(-c3ccc(C#N)cc3)nc3ccc(Br)cn23)cc1,0,0,0,-,-,-,-
COc1ccc(Br)cc1CN(C)C(=O)C1=CC=CN2CCS(=O)(=O)N=C12,0,0,0,55,0,51,0
N#C/C(=C\c1c(N2CCCCCC2)nc2ccccn2c1=O)C(=O)NC1CCS(=O)(=O)C1 (stereo not drawn),0,0,0,44.2,0,0,0
COc1ccc(Cl)cc1N(CC(=O)Nc1ccc2c(c1)OCO2)S(C)(=O)=O,0,0,0,42,0,0,-
CN(Cc1ccc(Cl)c(Cl)c1)C(=O)C1=CC=CN2CCS(=O)(=O)N=C12,0,0,0,47,0,43,0
O=C(NC1CCCC1)C(c1ccccn1)N(C(=O)c1csnn1)c1ccc(F)cc1 (stereo not drawn),0,0,0,72.2,0,0,0
COC(=O)CCCCCCCCC(O)C[N+]1(C)CCOCC1 (stereo not drawn),0,0,0,53,0,78,0
O=C(/C=C/c1ccco1)OCC(=O)N1CCCCC1,0,0,0,49.1,0,38.3,0
COC(=O)C1=C(C)N(Cc2ccccc2)C(=NCCCCO)N[C@H]1CCc1ccccc1,0,0,0,44,0,67,0
COC(=O)C1=C(C)N(Cc2ccccc2)C(=NCCCCO)N[C@H]1c1cccc(C(F)(F)F)c1,0,0,0,44,0,57,0
CCN1C(=NCCCCO)N[C@@H](c2cccc(C(F)(F)F)c2)C(C(=O)OC)=C1C,0,0,0,50,0,61,0
CN[C@H]1C[C@H]2c3[nH]c4c(-c5ccccc5)cccc4c3CCN2C[C@H]1[C@H](C)O,-,0,0,-,-,-,-
COC(=O)[C@]12CCCCC=C1N(Cc1ccc(OC)cc1)C(=O)[C@@H]2CC(=O)NCCCCc1ccccc1,-,0,0,-,-,-,-
NC(=O)C[N+]1(CC#CC(O)(c2ccccc2)c2ccccc2)CCCC1,0,0,0,51.0,0,70.5,0
CCc1cccc(C)c1NC(=O)c1cc(=O)[nH]c2ccc(S(=O)(=O)N3CCOCC3)cc12,0,0,0,43,0,35,0
CCNC(=O)Nc1ccc2c(c1)C(=O)N(C)[C@H]1CC[C@@H](CC(=O)NCCN3CCCC3)O[C@@H]1CO2,-,0,0,-,-,-,-
COc1ccc(C(Nc2ccccn2)c2c(NC(=O)c3ccco3)sc(C)c2C)cc1 (stereo not drawn),0,0,0,0,0,-,-
CCCCNS(=O)(=O)CC1NCc2ccc(C)cc21 (stereo not drawn),-,0,0,-,-,-,-
COC(=O)CCCCCCCCCC[N+]1(C)CCCCC1,0,0,0,44,0,85,0
Cc1ccc(C)c(NC(=O)Cn2cc(C(=O)C3CC3)c3ccccc32)c1,0,0,0,70.7,0,61.7,0
COC(=O)c1cc2c(c3c4cc(OC)ccc4n(C(=O)c4ccccc4)c13)C(=O)N(Cc1ccco1)C2,-,0,0,-,-,-,-
O=C1c2cccc3cc([N+](=O)[O-])cc(c23)C(=O)N1CCN1CCCC1,0,0,0,41.2,0,0,-
CC(Sc1cnc2ccccc2n1)C(=O)O (stereo not drawn),0,0,0,0,0,-,-
CCOC(=O)c1ccc(NC(=O)CSc2nc(C)cc(=O)[nH]2)cc1,0,-,-,45.8,0,66.3,0
O=C(NC(=S)Nc1ccccc1C(=O)O)c1cncc(Br)c1,0,0,0,40.8,0,17.9,0
Cc1ccc(S(=O)(=O)N(C)C)cc1NC(=O)CSc1nc2ccccc2c(=O)n1CC1CCCO1 (stereo not drawn),0,0,0,0,0,-,-
CCOC(=O)c1sc(NNC(=O)c2ccc(C)cc2)nc1C,0,0,0,0,0,-,-
CCCn1c(/C=C/c2cc[n+](C)cc2)nc2ccccc21,0,0,0,57.2,0,62.3,-
COc1ccc(OC)c(N(CC(=O)Nc2ccc3c(c2)OCO3)S(=O)(=O)c2ccccc2)c1,0,0,0,0,0,-,-
CC1=CC(C)(C)[N+](C)(C)c2ccccc21,0,0,0,77.2,0,72.0,0
